Compounds with a hit are over-represented: about 3.5% of the library has one in this group of screens.
MITF inh: MITF inhibitors, primary screen, biochemical, AlphaScreen, human; AlphaScreen MITF homodimerization, bead proximity signal; inhibition, % at 2.6 µM; AID 1259374, 2018; hit rate 0.91% among 650,000; Microphthalmia-associated transcription factor (Homo sapiens), O75030; in the data active = inhibition above about 50%;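 also: 0% = vehicle wells with protein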
Target sequence (O75030 whole entry, looked up): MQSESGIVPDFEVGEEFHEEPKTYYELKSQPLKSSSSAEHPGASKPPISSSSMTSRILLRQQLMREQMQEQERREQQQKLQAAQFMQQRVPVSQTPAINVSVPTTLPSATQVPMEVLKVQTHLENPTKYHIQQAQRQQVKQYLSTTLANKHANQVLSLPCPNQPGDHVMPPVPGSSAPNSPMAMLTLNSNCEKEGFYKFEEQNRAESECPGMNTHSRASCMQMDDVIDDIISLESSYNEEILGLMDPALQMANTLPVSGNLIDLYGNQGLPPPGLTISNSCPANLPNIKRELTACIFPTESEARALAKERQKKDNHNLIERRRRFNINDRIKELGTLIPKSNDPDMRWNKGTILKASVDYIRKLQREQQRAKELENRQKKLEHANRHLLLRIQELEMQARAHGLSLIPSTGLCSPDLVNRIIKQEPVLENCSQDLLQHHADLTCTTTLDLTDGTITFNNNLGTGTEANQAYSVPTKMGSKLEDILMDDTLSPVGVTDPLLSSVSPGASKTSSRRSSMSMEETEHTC
GPR151 activ: activators of human GPR151, primary screen, cell-based, PathHunter beta-arrestin, luminescence; G-protein coupled receptor 151 (Homo sapiens), Q8TDV0; PathHunter beta-arrestin GPR151 cells; activation, % at 11.2 µM; hit rate 1% among 650,000; AID 1508602, 2020; in the data active = activation above about 4.9%;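 also: 0% = median of compound wells and 100% = cells with positive control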
FBW7 act: FBW7 E3 ligase activators, primary screen, biochemical, AlphaScreen, human; F-box/WD repeat-containing protein 7 (Homo sapiens), Q969H0; AlphaScreen FBW7–phospho-cyclin E peptide binding, activator screen; normalized activity (activation), % at 26.1 µM; hit rate 0.13% among 650,000; in the data active = normalized activity above about 1.9%;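 also: purified mutant Fbw7 with reduced substrate affinity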
TEAD-YAP inh: TEAD-YAP interaction inhibition, primary screen, TEAD-YAP interaction inhibitor project, luminescence, HEK-TIYL cells; TEAD-Gal4/YAP UAS-luciferase luminescence; inhibition, % at 9.12 µM; hit rate 1.4% among 640,000; in the data active = inhibition above about 32%;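 also: 0% = median of test compound wells and 100% = reference inhibitor wells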
Starred values were filed as active, the others as inactive.

SMILES | MITF inh | GPR151 activ | FBW7 act | TEAD-YAP inh
COc1ccccc1NC(=O)CCc1nc(-c2ccc(C(C)(C)C)cc2)no1 | -1 | -2 | 0 | 71*
Cc1cc2nc3c(=O)[nH]c(=O)[nH]c3nc2cc1N | -1 | 0 | 0 | 8
CCOC(=O)c1cccc(NC(=O)c2ccccn2)c1 | 0 | -4 | 0 | -36
CNC(=O)c1ccccc1Nc1cc(Nc2ccc(N3CCC(N(C)C)C3)cc2OC)ncc1C#N (stereo unspecified) | 9 | -1 | 0 | 44*
CCOc1cc(/C=C2/SC(=O)N(CC)C2=O)ccc1OC | 3 | 1 | 0 | 3
Cc1ccc(S(=O)(=O)c2cn(CC(=O)Nc3ccccc3)c3ccc(C)cc3c2=O)cc1 | -12 | -1 | 0 | -9
NC(=O)Cn1cnc2scc(-c3cccc([N+](=O)[O-])c3)c2c1=O | 0 | 0 | 0 | -15
C=CCN1CCN(C(=O)c2ccco2)C(C(=O)N2CCCC2)C1 (stereo unspecified) | 13 | 1 | 0 | 3
Oc1c(C(Nc2cccc(C(F)(F)F)c2)c2cccnc2)ccc2cccnc12 (stereo unspecified) | 65* | 1 | -2 | 15
CC1=C(C(=O)Nc2ccc(Br)cn2)C(c2ccc(Br)cc2)C2=C(CCCC2=O)N1 (stereo unspecified) | -3 | 0 | 0 | 13
COc1ccc(C2Nc3ccccc3C(=O)N2NC(=O)c2ccccc2)cc1 (stereo unspecified) | 6 | 0 | 0 | -18
COc1ccc(CCNc2nc(-c3ccc(C(=O)NC4CC4)cc3)nc3c2ncn3C2CCCCC2)cc1 | 7 | 1 | 0 | 51*
Cc1ccc(C2(c3ccc(C)cc3)C(=O)NCc3ccccc32)cc1 | 11 | 0 | 0 | -1
COc1ccc(CCNC(=O)c2sc3ncnc(N4CCN(c5ccccn5)CC4)c3c2C)cc1OC | -5 | 0 | 0 | 70*
O=C(NC1CCC1)c1cc(COc2cccc3cnccc23)on1 | 6 | 0 | 0 | 27
Oc1ccc2cc(Br)ccc2c1Br | 24 | 0 | 2.1* | -6
CC(=O)N(C1=C(N(C)C)C(=O)c2ccccc2C1=O)c1ccc(F)c(F)c1 | 17 | -6 | 0 | 99*
CCn1nnc(NC(=O)c2ccc(OC(C)C)cc2)n1 | 9 | -5 | 0 | 44*
Brc1ccc2ncnc(NCc3ccccc3)c2c1 | -5 | 0 | 0 | 60*
CCc1cccc(CC)c1NC(=O)c1c(C)c(-c2ccc(Cl)cc2)nc2ccccc12 | -14 | -1 | 0 | 5
COc1ccc(C2(C(=O)NC(C)c3nc(-c4ccncc4)n[nH]3)CC2)cc1 (stereo unspecified) | -4 | 0 | 0 | 64*
Cc1ccc(C(=O)CN(C(=O)CCl)c2ccccc2)cc1 | 1 | -1 | 0 | 36*
COCCNC(=O)c1ccc2nc(N3CCCCC3)sc2c1 | 1 | -1 | 0 | -64
O=C(Nc1cccc(-c2nc3ccccc3s2)c1)C(c1ccccc1)c1ccccc1 | 13 | -1 | 0 | 0
COc1ccc(-c2cc(C(=O)Nc3ccc(OC)cc3OC)no2)cc1 | 6 | 0 | 0 | 6
SMILES | MITF inh | GPR151 activ | FBW7 act | TEAD-YAP inh
Cc1noc(C)c1COc1ccc(C(=O)OCC(=O)Nc2ccc(C#N)cc2)cc1 | -2 | 0 | 0 | -4
O=C(NCCc1nnc2n1CCN(Cc1cc3ccccc3o1)CC2)c1ccco1 | 9 | 0 | 0 | -12
Cc1nc2ccccn2c1C(=O)Nc1ccc(CC(=O)NCc2cccs2)cc1 | -10 | -1 | 0 | 55*
CCOC(=O)c1c(N)sc(C(=O)NC2CCCCC2)c1C | 0 | -6 | 0 | 70*
COC(=O)c1ccc2c(c1)C1C=CCC1[C@@H](c1ccc(C(=O)O)cc1)N2 (stereo partly specified) | 66* | 0 | -1 | -3
Cc1nc(SCC(=O)Nc2nc3ccccc3s2)c(C#N)c(C)c1C | -4 | 3 | 0 | 95*
O=C(Nc1nnc(-c2ccc3c(c2)OCCO3)o1)c1ccccc1Br | 21 | -1 | 0 | 68*
Cc1ccc(/C=C/C(=O)NC(C)c2ccccc2)o1 (stereo unspecified) | 4 | 1 | 0 | 5
Cc1ccc(/C=C2/SC(=S)N(C(CCC(=O)O)C(=O)O)C2=O)o1 (stereo unspecified) | 55* | 1 | -2 | -8
C#CCN(CC#C)c1ccc(Cl)cc1 | -5 | 0 | 0 | 1
O=C(Nc1ccc2nc(NC(=O)C3CCCCC3)sc2c1)C1CCCCC1 | 5 | 2 | 0 | 40*
Cc1ccnc(NC(c2ccc(N(C)C)cc2)c2ccc3cccnc3c2O)c1 (stereo unspecified) | 60* | 2 | 0 | -56
Cc1cc(C)n2nc(C(=O)Nc3ccc4ccccc4c3)nc2n1 | 5 | 0 | 0 | -50
CCN(C(=O)c1coc(=O)c2ccccc12)c1ccccc1F | 11 | 2 | 0 | 35*
CCC(=O)NCC(c1ccco1)N1CCN(c2ccc(F)cc2)CC1 (stereo unspecified) | 4 | -1 | 0 | -2
CCCCc1ccc(N2CC(C(=O)Nc3nc4ccccc4s3)CC2=O)cc1 (stereo unspecified) | 6 | -1 | 0 | 2
COc1ccc(N2C(C(C)=O)=NN(c3ccccc3)C2c2ccccc2OCc2c(Cl)cccc2Cl)cc1 (stereo unspecified) | 3 | 1 | 1 | 45*
COc1ccc(CCNC(=O)CSc2ccc3nnc(-c4ccccc4)n3n2)cc1OC | 14 | 3 | 2.7* | 18
CC1CCCN(C(=O)C2CCN(Cc3cccc4ccccc34)CC2)C1 (stereo unspecified) | 28 | -2 | 1 | 14
Cc1nc(SCc2ccccc2)n[nH]1 | -3 | 1 | 0 | 3
COc1cccc(C2C(C#N)=C(N)Oc3cc(N)ccc32)c1OC (stereo unspecified) | 17 | 1 | 0 | 2
CCNC(=O)N1CCN(Cc2ccccc2)CC1C(=O)NCc1ccccc1 (stereo unspecified) | -6 | 4 | 0 | -8
COc1cc(/C=N/Nc2ncnc3nc[nH]c23)cc(OC)c1OC | 1 | -1 | 0 | -7
Fc1ccc(-c2nc(-c3ccccc3)no2)cc1 | 17 | 0 | 1 | -34
CN(C)c1ccc(-c2nccnc2NS(=O)(=O)c2ccc(Cl)cc2)cc1 | -10 | 1 | -1 | 1
CC(C)(C)OC(=O)Nc1ccc(SCC(=O)O)cc1 | -7 | 1 | 0 | 83*
Cc1nonc1C(=O)N/N=C/c1ccc(O)cc1O | 82* | -8 | -1 | 4
CCc1ccc2oc(-c3ccc(N)cc3O)nc2c1 | 0 | -2 | 0 | 69*
Cc1nc(NCc2cnn(-c3ccccc3)c2)sc1-c1ccn(CC2CC2)n1 | 12 | -1 | 0 | 0

Screening data from PubChem BioAssay.
